Source: PubChem BioAssay (EPA / NIEHS)
Results filed as inconclusive are left out. The source made the active and inactive calls. The calls were made as follows, unless noted: active = hit-call score of the fitted dose curve at least 0.9, where 1 is the maximum; inconclusive = response in the unintended direction; inactive = score below 0.9.

Key:
[1] = molecular target: Glucocorticoid receptor (Homo sapiens) (UniProt P04150); experiment: ATG_GR_TRANS: Attagene TRANS-FACTORIAL HepG2 Assay for human Glucocorticoid Receptor (GR) (AID 2282978); details: HepG2 Attagene TRANS GR reporter, mRNA transcription;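 also: activators score as hits since higher reporter transcript over DMSO is fitted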
Chain of Glucocorticoid receptor (Homo sapiens) (P04150 whole entry, looked up, the tested form may be a part): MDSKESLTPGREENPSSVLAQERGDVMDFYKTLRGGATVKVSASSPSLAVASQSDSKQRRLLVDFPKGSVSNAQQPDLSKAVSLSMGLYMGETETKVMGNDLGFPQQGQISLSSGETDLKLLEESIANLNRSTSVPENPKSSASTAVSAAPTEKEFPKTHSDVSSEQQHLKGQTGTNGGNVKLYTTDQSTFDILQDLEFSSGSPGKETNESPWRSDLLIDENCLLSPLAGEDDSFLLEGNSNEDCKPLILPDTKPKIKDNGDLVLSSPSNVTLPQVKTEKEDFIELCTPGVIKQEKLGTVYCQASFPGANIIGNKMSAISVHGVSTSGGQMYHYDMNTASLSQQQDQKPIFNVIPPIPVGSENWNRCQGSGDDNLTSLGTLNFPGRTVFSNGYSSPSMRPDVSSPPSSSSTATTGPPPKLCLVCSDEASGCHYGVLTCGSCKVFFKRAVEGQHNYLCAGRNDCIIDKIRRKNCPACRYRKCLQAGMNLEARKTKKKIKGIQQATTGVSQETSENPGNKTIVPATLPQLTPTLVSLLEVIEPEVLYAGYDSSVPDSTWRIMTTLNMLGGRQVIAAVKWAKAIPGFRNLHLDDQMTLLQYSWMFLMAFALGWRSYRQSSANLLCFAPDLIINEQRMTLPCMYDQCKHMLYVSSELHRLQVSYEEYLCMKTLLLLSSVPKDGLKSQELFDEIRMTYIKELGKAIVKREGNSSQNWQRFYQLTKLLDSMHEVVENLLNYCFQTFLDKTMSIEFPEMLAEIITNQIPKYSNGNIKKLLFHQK
Outline: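 HepG2 cells transiently transfected with multiplexed reporter units in which chimeric NR-GAL4 proteins drive GAL4-UAS reporters; 24 h compound exposure. Reporter mRNA measured by RT-PCR, 6-FAM labelling, HpaI digestion and capillary electrophoresis; gain-of-signal fitted versus DMSO.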

[2] = molecular target: Oxysterols receptor LXR-alpha (Homo sapiens) (UniProt Q13133); experiment: ATG_LXRa_TRANS: Attagene TRANS-FACTORIAL HepG2 Assay for human Liver X Receptor alpha (LXRa) (AID 2282980); details: HepG2 Attagene TRANS reporter, LXRa transactivation
Chain of Oxysterols receptor LXR-alpha (Homo sapiens) (Q13133 whole entry, looked up): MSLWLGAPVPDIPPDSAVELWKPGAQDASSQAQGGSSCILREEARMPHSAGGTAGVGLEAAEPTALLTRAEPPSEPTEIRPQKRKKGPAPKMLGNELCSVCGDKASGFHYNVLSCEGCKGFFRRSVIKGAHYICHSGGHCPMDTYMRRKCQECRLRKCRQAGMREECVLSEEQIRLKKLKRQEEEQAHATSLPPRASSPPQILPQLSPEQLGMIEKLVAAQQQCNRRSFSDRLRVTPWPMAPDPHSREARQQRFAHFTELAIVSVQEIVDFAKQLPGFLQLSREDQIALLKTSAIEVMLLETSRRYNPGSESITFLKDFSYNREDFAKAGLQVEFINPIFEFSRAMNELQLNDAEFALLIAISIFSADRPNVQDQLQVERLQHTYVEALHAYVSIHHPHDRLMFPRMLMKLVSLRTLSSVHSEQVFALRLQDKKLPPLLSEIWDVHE
Outline: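 Transient HepG2 transfectants, 24 h dosing, RT-PCR/CE mRNA reporter quantitation; gain-of-signal vs DMSO.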

[3] = molecular target: Hepatocyte nuclear factor 4-alpha (Homo sapiens) (UniProt P41235); experiment: ATG_HNF4a_TRANS: Attagene TRANS-FACTORIAL HepG2 Assay for human Hepatocyte Nuclear Factor 4 alpha (HNF4a) (AID 2282982); details: HepG2 HNF4a transactivation reporter, mRNA readout
Chain of Hepatocyte nuclear factor 4-alpha (Homo sapiens) (P41235 whole entry, looked up): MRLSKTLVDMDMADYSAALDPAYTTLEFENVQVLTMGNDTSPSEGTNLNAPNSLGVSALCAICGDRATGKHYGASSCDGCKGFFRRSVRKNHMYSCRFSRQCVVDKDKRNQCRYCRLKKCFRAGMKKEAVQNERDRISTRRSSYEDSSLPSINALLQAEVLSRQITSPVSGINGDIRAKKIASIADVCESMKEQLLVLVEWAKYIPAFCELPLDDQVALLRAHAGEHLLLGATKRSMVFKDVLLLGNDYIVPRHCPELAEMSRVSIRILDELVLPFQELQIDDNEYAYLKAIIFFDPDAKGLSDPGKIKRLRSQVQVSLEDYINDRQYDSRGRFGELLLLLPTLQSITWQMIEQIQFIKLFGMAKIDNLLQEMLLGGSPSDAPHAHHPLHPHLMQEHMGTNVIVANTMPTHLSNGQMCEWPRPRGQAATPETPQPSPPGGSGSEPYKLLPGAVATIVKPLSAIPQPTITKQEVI
Outline: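 Transient MRTU transfection of HepG2, 24 h dosing. Readout: reporter mRNA via RT-PCR + capillary electrophoresis, fluorescence; activity fit upward relative to DMSO control.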

[4] = ATG_M_06_TRANS: Attagene TRANS-FACTORIAL HepG2 Assay for M06 Transcription Factor (Internal Marker) (AID 2282983); details: HepG2 Attagene TRANS M06 internal marker reporter;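 also: reporter transcript level by RT-PCR then capillary electrophoresis fluorescence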
Outline: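 Human liver HepG2 cells bearing transiently transfected chimeric NR-GAL4 reporter units were treated with chemicals for 24 h. Total RNA was reverse-transcribed, reporter sequences amplified and labelled, then quantified by capillary electrophoresis. Activity was fitted upward relative to DMSO.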

[5] = ATG_M_32_TRANS: Attagene TRANS-FACTORIAL HepG2 Assay for M32 Transcription Factor (Internal Marker) (AID 2282984); details: HepG2 Attagene TRANS M32 internal marker reporter;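 also: transcript level of a background control reporter unit measured by RT-PCR and capillary electrophoresis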
Outline: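 Read-out: fluorescent reporter cDNA fragments resolved by capillary electrophoresis after RT-PCR of total RNA. Transfected HepG2 cells were exposed to chemical for 24 h. Activity scored in the positive direction relative to DMSO.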

[6] = molecular target: Transcriptional activator Myb (Homo sapiens) (UniProt P10242); experiment: ATG_Myb_CIS: Attagene CIS-FACTORIAL HepG2 Assay for human Myeloblastosis (Myb) Proto-Oncogene Transcription Factor (AID 2282986; active = hit-call score of the fitted dose curve at least 0.9, where 1 is the maximum; inactive = score below 0.9); details: HepG2 Attagene CIS-FACTORIAL Myb reporter transcription; actives raise or lower the signal
Chain of Transcriptional activator Myb (Homo sapiens) (P10242 whole entry, looked up): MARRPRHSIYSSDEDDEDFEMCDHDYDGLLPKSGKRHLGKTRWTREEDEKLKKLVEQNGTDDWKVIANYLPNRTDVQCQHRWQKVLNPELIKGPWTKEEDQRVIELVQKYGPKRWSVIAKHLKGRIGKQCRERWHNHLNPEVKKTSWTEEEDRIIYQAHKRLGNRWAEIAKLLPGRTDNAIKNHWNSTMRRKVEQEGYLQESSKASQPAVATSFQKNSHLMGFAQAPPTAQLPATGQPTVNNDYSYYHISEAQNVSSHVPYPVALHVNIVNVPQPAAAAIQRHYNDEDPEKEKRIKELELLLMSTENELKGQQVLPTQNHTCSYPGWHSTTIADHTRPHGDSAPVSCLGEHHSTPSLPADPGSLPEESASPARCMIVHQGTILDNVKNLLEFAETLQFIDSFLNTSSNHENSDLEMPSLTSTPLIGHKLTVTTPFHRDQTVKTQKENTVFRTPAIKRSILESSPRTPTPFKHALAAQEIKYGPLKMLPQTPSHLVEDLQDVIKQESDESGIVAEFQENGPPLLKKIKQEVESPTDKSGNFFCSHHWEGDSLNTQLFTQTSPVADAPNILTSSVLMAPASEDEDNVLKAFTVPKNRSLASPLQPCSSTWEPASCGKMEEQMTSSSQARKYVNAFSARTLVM
Outline: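 HepG2 cells were transiently transfected with cis-regulated multiple reporter transcription units reflecting endogenous Myb activity, then exposed to compound for 24 hours. Reporter mRNA was measured by RT-PCR with capillary electrophoresis; bidirectional fitting versus DMSO baseline.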

[7] = molecular target: Nuclear respiratory factor 1 (Homo sapiens) (UniProt Q16656); experiment: ATG_NRF1_CIS: Attagene CIS-FACTORIAL HepG2 Assay for human Nuclear Respiratory Factor 1 (NRF1) Orphan Gene (AID 2282987; active = hit-call score of the fitted dose curve at least 0.9, where 1 is the maximum; inactive = score below 0.9); details: HepG2 NRF1 cis-element reporter, Attagene multiplex; actives raise or lower the signal
Chain of Nuclear respiratory factor 1 (Homo sapiens) (Q16656 whole entry, looked up): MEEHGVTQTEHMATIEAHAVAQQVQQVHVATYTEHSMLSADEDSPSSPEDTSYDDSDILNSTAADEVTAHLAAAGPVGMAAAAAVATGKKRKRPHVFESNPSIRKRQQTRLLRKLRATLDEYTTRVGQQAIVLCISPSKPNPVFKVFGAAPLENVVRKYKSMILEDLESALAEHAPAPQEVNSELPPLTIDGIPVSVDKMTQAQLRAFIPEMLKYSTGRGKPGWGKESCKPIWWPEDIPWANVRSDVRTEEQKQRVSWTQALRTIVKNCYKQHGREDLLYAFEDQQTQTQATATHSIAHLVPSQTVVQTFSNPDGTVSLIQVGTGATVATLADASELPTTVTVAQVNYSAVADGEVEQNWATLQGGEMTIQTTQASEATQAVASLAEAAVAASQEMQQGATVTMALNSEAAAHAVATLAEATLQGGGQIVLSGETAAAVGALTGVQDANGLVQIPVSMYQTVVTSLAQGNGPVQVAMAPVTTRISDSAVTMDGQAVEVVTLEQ
Outline: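 HepG2 cells transiently transfected with multiple reporter transcription units under cis-regulatory promoter control, so endogenous transcription-factor activity is read. After 24 h compound exposure, reporter mRNA quantified by RT-PCR, fluorescent labelling, HpaI digestion and capillary electrophoresis; bidirectional fitting versus DMSO.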

[8] = molecular target: Oxysterols receptor LXR-beta (Homo sapiens) (UniProt P55055); experiment: ATG_LXRb_TRANS: Attagene TRANS-FACTORIAL HepG2 Assay for human Liver X Receptor beta (LXRb) (AID 2282981); details: HepG2 Attagene TRANS GAL4-LXRb reporter, mRNA
Chain of Oxysterols receptor LXR-beta (Homo sapiens) (P55055 whole entry, looked up, the tested form may be a part): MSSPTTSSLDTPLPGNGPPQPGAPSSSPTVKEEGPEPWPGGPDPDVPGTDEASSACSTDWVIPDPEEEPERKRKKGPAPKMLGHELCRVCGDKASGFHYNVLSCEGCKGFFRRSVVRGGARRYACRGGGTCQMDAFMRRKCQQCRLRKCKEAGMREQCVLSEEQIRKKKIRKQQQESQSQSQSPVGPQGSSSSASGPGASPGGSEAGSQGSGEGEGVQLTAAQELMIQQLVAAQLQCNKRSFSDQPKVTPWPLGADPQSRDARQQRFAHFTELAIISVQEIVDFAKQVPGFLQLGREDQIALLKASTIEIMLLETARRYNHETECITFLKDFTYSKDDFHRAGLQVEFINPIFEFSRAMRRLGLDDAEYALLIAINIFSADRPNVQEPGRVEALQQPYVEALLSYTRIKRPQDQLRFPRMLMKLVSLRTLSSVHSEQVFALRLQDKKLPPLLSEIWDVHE
Outline: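 Readout: fluorescent reporter mRNA fragments resolved by capillary electrophoresis after RT-PCR. System: transiently transfected human HepG2, exogenous LXRb-Gal4 chimera driving GAL4-UAS reporter, 24 h dosing. Activity fitted upward against DMSO baseline.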

[9] = molecular target: Bile acid receptor (Homo sapiens) (UniProt Q96RI1); experiment: ATG_FXR_TRANS: Attagene TRANS-FACTORIAL HepG2 Assay for Farnesoid X Receptor (FXR) (AID 2282979); details: HepG2 Attagene TRANS FXR-GAL4 reporter transcription;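 also: hits raise reporter mRNA above DMSO so AC50 marks FXR activation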
Chain of Bile acid receptor (Homo sapiens) (Q96RI1 whole entry, looked up, the tested form may be a part): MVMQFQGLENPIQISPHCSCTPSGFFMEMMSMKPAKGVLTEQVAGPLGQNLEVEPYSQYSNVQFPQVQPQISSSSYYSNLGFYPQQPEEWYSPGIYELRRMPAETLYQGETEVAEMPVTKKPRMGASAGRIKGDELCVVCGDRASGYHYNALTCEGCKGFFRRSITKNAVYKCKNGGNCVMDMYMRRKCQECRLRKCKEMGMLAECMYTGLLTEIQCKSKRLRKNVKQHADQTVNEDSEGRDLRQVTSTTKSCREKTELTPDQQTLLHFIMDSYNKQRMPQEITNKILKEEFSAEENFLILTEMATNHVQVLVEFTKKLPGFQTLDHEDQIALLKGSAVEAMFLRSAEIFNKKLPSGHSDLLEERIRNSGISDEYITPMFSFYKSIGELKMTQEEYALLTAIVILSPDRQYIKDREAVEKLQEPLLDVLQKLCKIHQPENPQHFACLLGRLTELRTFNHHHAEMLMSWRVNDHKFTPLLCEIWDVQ
Outline: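 Chimeric FXR-GAL4 activity in transiently transfected human HepG2 liver cells is scored as induction of reporter mRNA after 24 h of dosing. Detection uses RT-PCR with fluorescent labelling and capillary electrophoresis, with DMSO serving as baseline.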

[10] = molecular target: Nuclear receptor subfamily 4 group A member 2 (Homo sapiens) (UniProt P43354); experiment: ATG_NURR1_TRANS: Attagene TRANS-FACTORIAL HepG2 Assay for human Nuclear Receptor Related Protein 1 (NURR1) (AID 2282985); details: HepG2 Attagene TRANS reporter, mRNA readout
Chain of Nuclear receptor subfamily 4 group A member 2 (Homo sapiens) (P43354 whole entry, looked up, the tested form may be a part): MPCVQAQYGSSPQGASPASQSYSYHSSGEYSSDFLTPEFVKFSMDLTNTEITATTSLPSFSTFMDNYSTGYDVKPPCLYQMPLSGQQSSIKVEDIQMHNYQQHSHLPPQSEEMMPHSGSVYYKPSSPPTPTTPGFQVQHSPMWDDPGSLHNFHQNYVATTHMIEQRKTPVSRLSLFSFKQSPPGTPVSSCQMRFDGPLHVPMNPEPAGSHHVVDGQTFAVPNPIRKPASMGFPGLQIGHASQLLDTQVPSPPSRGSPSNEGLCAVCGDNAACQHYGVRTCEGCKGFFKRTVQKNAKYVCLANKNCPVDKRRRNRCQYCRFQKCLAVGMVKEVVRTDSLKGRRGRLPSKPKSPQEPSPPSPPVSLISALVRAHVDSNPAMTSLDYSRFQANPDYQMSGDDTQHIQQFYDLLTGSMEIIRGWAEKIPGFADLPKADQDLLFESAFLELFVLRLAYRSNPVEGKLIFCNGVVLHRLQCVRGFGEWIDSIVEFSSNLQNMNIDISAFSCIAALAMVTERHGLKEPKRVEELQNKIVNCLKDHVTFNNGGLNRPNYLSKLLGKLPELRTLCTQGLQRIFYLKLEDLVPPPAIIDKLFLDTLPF
Outline: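 Read-out: reporter mRNA induction by RT-PCR plus capillary electrophoresis with fluorescence detection, after 24 h dosing of transfected HepG2 cells. Exogenous NR-Gal4 chimera activity drives GAL4-UAS reporter; activity fitted upward versus DMSO.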

Measured: AC50

O=C(O)c1cccc([N+](=O)[O-])c1
not listed: [8] | [9] | [10]
inactive: all other assays above

[Ca+2]
not listed: [5] | [9] | [10]
inactive: all other assays above

CC(=O)OCCC(C)CC(C)(C)C (stereo not drawn)
inactive: [1] | [9] | [4] | [6] | [7]

NC(=O)Nc1ccc(Cl)cc1
inactive: [1] | [2] | [3] | [5] | [6] | [7]

CC(O)C(C)O (stereo not drawn)
not listed: [5] | [9]
inactive: all other assays above

Cc1ccc(C(=O)c2cc(O)c(O)c([N+](=O)[O-])c2)cc1
active: [1] 144 µM
not listed: [5] | [9] | [10]
inactive: all other assays above

CNC(=O)Oc1ccc2c(c1)[C@]1(C)CCN(C)[C@@H]1N2C
inactive: [1] | [9] | [5] | [10] | [6] | [7]

CC(C)(COC(=O)c1ccccc1)COC(=O)c1ccccc1
not listed: [9]
inactive: all other assays above

Nc1cc(N)cc(C(=O)O)c1
inactive: [1] | [2] | [8] | [4] | [6] | [7]

CC1CCC(C(C)CS)CC1S (stereo not drawn)
inactive: [1] | [2] | [8] | [4] | [7]

COc1cc(C)cc(O)c1
inactive: [1] | [2] | [8] | [5] | [7]

CC(=O)OCC=Cc1ccccc1
inactive: [1] | [9] | [5] | [10] | [6] | [7]

O=C(O)c1cn(C2CC2)c2cc(N3CCNCC3)c(F)cc2c1=O
inactive: [1] | [9] | [4] | [6]

CC(=O)Nc1ccc(CC(=O)O)cc1
inactive: [1] | [2] | [8] | [6] | [7]

Clc1ccc2c(c1)C(N1CCNCC1)=Nc1ccccc1O2
active: [2] 44.4 µM
not listed: [9]
inactive: all other assays above

CC(C)c1ccc(C(C)C)cc1
inactive: [1] | [9] | [4] | [5] | [7]

CCCCCC=CCC(=O)OC
inactive: [1] | [2] | [8] | [3] | [10] | [7]

Cc1c(Cl)c(=O)oc2cc(O)ccc12
active: [2] 20.9 µM
inactive: [1] | [8] | [10] | [6] | [7]

CCCCCCOC(=O)CCCCC
inactive: [1] | [3] | [6] | [7]

O=Nc1ccc(Nc2ccccc2)cc1
active: [7] 56.3 µM
not listed: [1] | [4] | [10]
inactive: all other assays above

O=[N+]([O-])c1cc(C(F)(F)F)ccc1Cl
inactive: [1] | [3] | [4] | [5] | [6] | [7]

O=C(O)c1cn(-c2ccc(F)cc2)c2cc(N3CCNCC3)c(F)cc2c1=O
inactive: [1] | [10] | [6] | [7]

Cc1c(N(C)C)c(=O)n(-c2ccccc2)n1C
not listed: [1] | [3]
inactive: all other assays above

N#Cc1ccc(CC(=NNC(=O)Nc2ccc(OC(F)(F)F)cc2)c2cccc(C(F)(F)F)c2)cc1
inactive: [1] | [8] | [6] | [7]

CCCCCCCCCCCCOCCO
active: [7] 52.5 µM
inactive: [1] | [4] | [6]

Nc1cc([N+](=O)[O-])ccc1O
not listed: [2] | [8] | [9]
inactive: all other assays above

CC(C)(C)NC(N)=O
inactive: [1] | [8] | [4] | [6] | [7]

CC1(C)[C@H]2CC[C@]1(C)[C@H](O)C2
inactive: [1] | [4] | [5] | [10] | [6] | [7]

CC(c1cc2ccccc2s1)N(O)C(N)=O (stereo not drawn)
inactive: [8] | [6] | [7]
active: [1] 100 µM

S=C(S)NCCNC(=S)S
inactive: [1] | [4] | [5] | [6] | [7]

CCCCCCCCCCN
inactive: [1] | [8] | [5] | [10] | [7]

O=C=NC1CCC(CC2CCC(N=C=O)CC2)CC1 (stereo not drawn)
inactive: [1] | [4] | [6] | [7]

CCCCc1ccc(N)cc1
not listed: [2] | [8] | [9]
inactive: all other assays above

N#Cc1ccccc1
not listed: [2] | [8] | [9]
inactive: all other assays above

CCC(=O)OCc1ccccc1
inactive: [1] | [4] | [5] | [6] | [7]

CC1COc2ccccc2N1C(=O)C(Cl)Cl (stereo not drawn)
inactive: [1] | [6] | [7]

CCCCC(CC)COCCC#N (stereo not drawn)
inactive: [1] | [4] | [5] | [10] | [6] | [7]

O=S(=O)(O)c1ccc(O)c2ncccc12
inactive: [1] | [3] | [4] | [10] | [6] | [7]

CO[Si](C)(OC)c1ccccc1
inactive: [1] | [4] | [10] | [6] | [7]

FC1(F)C(F)(F)C(F)(F)C2(F)C(F)(C1(F)F)C(F)(F)C(F)(F)C1(F)C(F)(F)C(F)(F)C(F)(F)C(F)(F)C12F (stereo not drawn)
inactive: [1] | [3] | [4] | [6] | [7]

C=C[Si](OCC)(OCC)OCC
inactive: [1] | [4] | [5] | [6] | [7]

O=C1CCCCCCCCCCCCCCO1
inactive: [1] | [6] | [7]

O=[N+]([O-])c1ccc(Nc2ccc(Nc3ccccc3)c(S(=O)(=O)O)c2)c([N+](=O)[O-])c1
inactive: [1] | [8] | [5] | [7]

Cc1ccc(C(C)C)cc1O
not listed: [2] | [8] | [9]
inactive: all other assays above

Cc1ccc2n[nH]nc2c1
inactive: [1] | [4] | [5] | [6] | [7]

CC(C=O)Cc1ccc(C(C)C)cc1 (stereo not drawn)
not listed: [2] | [8] | [9]
inactive: all other assays above

Cc1cc(C2(c3cc(C)c(O)cc3C)OS(=O)(=O)c3ccccc32)c(C)cc1O
inactive: [1] | [3] | [4] | [6] | [7]

CC1(C)[C@@H]2CC[C@@]1(C)[C@H](O)C2
inactive: [1] | [6] | [7]

CC(C)C[C@H]1C(=O)N2CCC[C@H]2[C@]2(O)O[C@](NC(=O)[C@@H]3C=C4c5cccc6[nH]c(Br)c(c56)C[C@H]4N(C)C3)(C(C)C)C(=O)N12
inactive: [1] | [5] | [6]
active: [10] 5.67 µM | [7] 3.24 µM

O=C(Oc1ccccc1)c1ccc(O)cc1
inactive: [1] | [4] | [5] | [6] | [7]

CCCCC(CC)COC(=O)/C=C\C(=O)OCC(CC)CCCC (stereo not drawn)
inactive: [1] | [10] | [6] | [7]

CN(C)c1ccc(O)c2c1C[C@H]1C[C@H]3[C@H](N(C)C)C(=O)C(C(N)=O)=C(O)[C@@]3(O)C(=O)C1=C2O
inactive: [1] | [8] | [10] | [6] | [7]

O=[N+]([O-])c1ccc(C=Cc2ccc([N+](=O)[O-])cc2S(=O)(=O)O)c(S(=O)(=O)O)c1
inactive: [1] | [3] | [4] | [10] | [6] | [7]

COc1cccc(OC)c1
inactive: [1] | [8] | [6] | [7]

CCC(C)(O)CCC=C(C)C (stereo not drawn)
inactive: [1] | [4] | [10] | [6] | [7]

CCCCCCC#CC(=O)OC
inactive: [1] | [3] | [4] | [6] | [7]

CC(C)=CCC/C(C)=C/COC=O
not listed: [1] | [9] | [10]
inactive: all other assays above

CCCCO
inactive: [9] | [3] | [5] | [6] | [7]

O=C(O)COCCN1CCN(C(c2ccccc2)c2ccc(Cl)cc2)CC1 (stereo not drawn)
inactive: [9] | [4] | [5]

C[C@H]1C[C@H]2[C@@H]3CCC4=CC(=O)C=C[C@]4(C)[C@@]3(F)[C@@H](O)C[C@]2(C)[C@@]1(O)C(=O)COP(=O)(O)O
inactive: [2] | [8] | [3] | [5] | [6] | [7]

CCCCCCCCC=O
inactive: [2] | [8] | [3] | [4] | [6] | [7]

O=c1[nH]nnc2ccccc12
inactive: [9] | [3] | [6] | [7]
